Assay outcomes as filed in PubChem BioAssay.
Mdm2-MdmX inh: human Mdm2/MdmX binding inhibition; O15151+Q00987; SaOS-2 split-luciferase Mdm2/MdmX complementation, luminescence; inhibition, % at 8 µM; 330,000 tested, 3% active; AID 485346;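 active = inhibition of at least 50% at 8 µM in the primary screen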
Target sequence (O15151 whole entry, looked up): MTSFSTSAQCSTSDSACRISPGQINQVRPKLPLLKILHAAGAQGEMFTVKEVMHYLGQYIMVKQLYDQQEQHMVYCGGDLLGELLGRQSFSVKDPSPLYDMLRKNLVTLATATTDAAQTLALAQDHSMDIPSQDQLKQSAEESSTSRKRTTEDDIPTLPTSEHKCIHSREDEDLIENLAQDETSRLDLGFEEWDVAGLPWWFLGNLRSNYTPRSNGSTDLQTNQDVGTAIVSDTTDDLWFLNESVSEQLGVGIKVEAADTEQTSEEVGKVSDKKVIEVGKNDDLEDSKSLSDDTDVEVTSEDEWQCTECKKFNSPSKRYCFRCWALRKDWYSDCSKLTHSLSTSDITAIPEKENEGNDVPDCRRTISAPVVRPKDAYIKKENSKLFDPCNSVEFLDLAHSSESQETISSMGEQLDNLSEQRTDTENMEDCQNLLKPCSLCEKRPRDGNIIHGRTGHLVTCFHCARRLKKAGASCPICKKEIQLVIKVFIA
Target sequence (Q00987 whole entry, looked up): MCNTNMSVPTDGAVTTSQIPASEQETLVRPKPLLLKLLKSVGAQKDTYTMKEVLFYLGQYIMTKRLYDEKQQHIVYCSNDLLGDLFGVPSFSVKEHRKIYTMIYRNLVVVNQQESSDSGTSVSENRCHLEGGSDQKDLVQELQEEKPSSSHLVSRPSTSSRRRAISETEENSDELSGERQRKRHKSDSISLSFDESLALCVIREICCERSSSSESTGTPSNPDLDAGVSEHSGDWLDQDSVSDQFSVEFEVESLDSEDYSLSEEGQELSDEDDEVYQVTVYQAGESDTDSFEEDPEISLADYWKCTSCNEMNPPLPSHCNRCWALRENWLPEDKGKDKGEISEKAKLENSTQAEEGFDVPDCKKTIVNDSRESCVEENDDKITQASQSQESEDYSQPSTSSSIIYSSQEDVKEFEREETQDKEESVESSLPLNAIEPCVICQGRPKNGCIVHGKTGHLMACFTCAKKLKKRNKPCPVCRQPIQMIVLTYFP
Peg3 prom inh: reduces Peg3 promoter-driven luciferase expression in HeLa | inhibition, % at 20 µM | 360,000 tested, 1.7% active | HeLa PEG-Prom luciferase reporter, luminescence, overnight;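 active = inhibition of at least 50% at 20 µM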
HSP90 inh: blocks HSP90-mediated luciferase refolding in reticulocyte lysate | Rabbit reticulocyte lysate, luciferase refolding luminescence, 3 h | inhibition, % at 5.6 µM | 290,000 tested, 0.91% active;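 active = inhibition above the screen-wide mean plus 3 SD, computed separately per campaign, cut at about 16% in these data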;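 note: 0% = DMSO wells and 100% = 60 µM geldanamycin wells; inhibitors lower the luminescence because luciferase stays unfolded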
KKLEB tox: counter-screen for CF NF-kB inhibitors: cytotoxicity | 360,000 tested, 0.36% active | KKLEB CF airway cells viability, ATPlite luminescence, overnight; stronger effect = lower value; cells stimulated with P. aeruginosa culture filtrate | activity change (cytotoxicity), % at 5 µM;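 active = corrected activity change at or below -50% at 5 µM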
CF NFkB inh: blocks PAF-induced NF-kB reporter in cystic fibrosis cells. KKLEB NF-kB-GFP reporter, GFP fluorescence overnight. 360,000 tested, 0.86% active. inhibition, % at 5 µM;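 active = at least 50% inhibition at 5 µM, scaled per plate between neutral and stimulator controls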;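 note: PAF is a Pseudomonas aeruginosa culture filtrate used as stimulus; plate controls were PAF-stimulated DMSO wells for no effect and unstimulated DMSO wells for full effect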
LGR2 antag: Drosophila LGR2 receptor signaling inhibition; AID 720647; 380,000 tested, 0.35% active; inhibition, % at 9.99 µM; HEK293 LGR2, CRE-luciferase, bursicon-stimulated, 4 h;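 active = drop in luminescence signal, shown as inhibition above about 50% in the replicate tests, limit read from the data, passing the limit was not always enough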;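 note: agonist challenge used bursicon conditioned medium at about half maximal strength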
CF NFkB inh conf: confirmation of cystic fibrosis induced NF-kB inhibitors | shares compounds with CF NFkB inh | KKLEB CF airway cells, PAF-induced NF-kB-GFP fluorescence, overnight | inhibition, % at 5 µM | 1,300 tested, 64% active | AID 602472; in the data active = inhibition above about 40%;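 note: stimulus PAF is a Pseudomonas aeruginosa filtrate and not platelet activating factor; plate controls were DMSO wells with stimulus for no effect and unstimulated DMSO wells for full effect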
* marks the source's active call; other numbers are inactive results; nt = not tested or not shown; ! = a repeat was not active. In the library only some 3.6% were active in any assay of this set; here they are far more common.

SMILES	Mdm2-MdmX inh	Peg3 prom inh	HSP90 inh	KKLEB tox	CF NFkB inh	LGR2 antag	CF NFkB inh conf
CCOC(=O)N1C(=O)[C@](CC)(c2ccccc2)N1C(=O)OCC	34	42	-3	1	56*	-3	21
CC(/C=C\c1ccccc1)=C/C(=O)O	8	8	1	1	7	4	nt
CCCC(=O)Nc1ccc2c(c1)OC[C@H](C)N(Cc1ccccc1F)C[C@H](C)[C@H](OC)CN(C)C2=O	nt	nt	nt	nt	nt	0	nt
Cc1ccccc1-c1ccc(CN2C(C)C(=O)N(Cc3cn(Cc4ccco4)nn3)CCS2(=O)=O)cc1 (stereo unspecified)	nt	27	nt	7	60*	-9	19
CCCCC(=O)NC(c1ccco1)c1c(O)ccc2ccccc12 (stereo unspecified)	22	-21	3	-1	5	7	nt
CCN(CC)CCCNc1ccc2ncn3c4ccc(O)cc4c(=O)c1c23	nt	23	nt	-11	-24	-37	nt
NS(=O)(=O)c1ccc(CCNc2nn3c(-c4cccc(OC(F)(F)F)c4)cnc3s2)cc1	nt	102*	nt	-41	53*	15	70*
CN(C)/C=C/C(=O)c1ccc(Br)s1	-10	-83	4	-9	-12	-30	nt
COc1ccccc1S(=O)(=O)N1CC[C@@H]2[C@H]1c1cc(-c3cccc(C#N)c3)ccc1N[C@@H]2CO	nt	nt	nt	nt	nt	8	nt
Cc1ccc(-c2ccc(CN3C(C(C)C)C(=O)N(Cc4cn(CCC5OCCO5)nn4)CCS3(=O)=O)cc2)c(C)c1 (stereo unspecified)	nt	16	nt	-14	65*	7	36
COc1ccccc1Cc1c(-c2cccc(Br)c2)nc2c(C)cc(Br)cn12	nt	-24	nt	-6	55*	1	5
NC(=O)c1nsc(C(=O)N(c2ccccc2)C(C(=O)NCc2ccc(F)cc2)c2ccc(O)cc2)c1N (stereo unspecified)	39	55*	8	-10	52*	10	74*
S=c1sc2c(Cl)ncnc2n1-c1ccccc1	nt	112*	-3	-28	78*	104*	25
O=S(=O)(Nc1ccc(Cl)cc1NS(=O)(=O)c1ccccc1)c1ccccc1	nt	47	nt	22	55*	21	51*
CC1CCCCN1S(=O)(=O)c1cccc2cccnc12 (stereo unspecified)	12	-7	2	-10	5	2	nt
O=c1c(-c2c(O)cc(O)c3c2O[C@H](c2ccc(O)cc2)CC3)c(-c2ccc(O)cc2)oc2cc(O)cc(O)c12	23	47	nt	0	75*	nt	101*
C[C@@H]1CN([C@@H](C)CO)C(=O)c2cccc(NC(=O)C3CCOCC3)c2O[C@@H]1CN(C)Cc1ccc2c(c1)OCO2	nt	nt	nt	nt	nt	-1	nt
COc1cccc2c1C(=O)c1c(O)c3c(c(O)c1C2=O)CC(O)(C(C)=O)CC3OC1CC(O)C(O)C(C)O1 (stereo unspecified)	nt	-52	nt	-4	-310	nt	nt
CCOC(=O)/C=C/C(=O)Nc1cc(S(=O)(=O)Nc2ccc(OC)cc2)ccc1N1CCOCC1	30	27	nt	-9	63*	-5	36
Cn1c(=O)[nH]c(=O)c2c1nc(N1CCCC1)n2CCCSc1nc2ccccc2o1	8	-13	3	-3	14	nt	nt
O=C(COC(=O)c1ccc2[nH]c3c(c2c1)CCCC3)Nc1ccccc1Cl	29	19	2	-38	56*	11	54*
CC(NC(=O)OCc1ccccc1)C(=O)Oc1cc2oc(=O)cc(-c3ccccc3)c2cc1Cl (stereo unspecified)	42	-15	0	-8	63*	12	93*
CCCC(=O)Nc1ccc2c(c1)C(=O)N(C)C[C@H](OC)[C@@H](C)CN(Cc1cncnc1)[C@H](C)CO2	nt	nt	nt	nt	nt	12	nt
CCCCCc1cc(O)c2c(C)cc(=O)oc2c1	36	-9	2	-8	74*	nt	80*
Oc1cc2c(cc1C(c1ccc(Br)cc1)N1CCCC1)OCO2 (stereo unspecified)	39	6	-1	-21	53*	-8	33
SMILES	Mdm2-MdmX inh	Peg3 prom inh	HSP90 inh	KKLEB tox	CF NFkB inh	LGR2 antag	CF NFkB inh conf
O=C(OC1CCOC1=O)c1ccccc1C(=O)c1ccc(Cl)c([N+](=O)[O-])c1 (stereo unspecified)	22	-2	nt	-12	72*	nt	52*
N#Cc1ccc(-c2ccc(C3Nc4ccccc4C(=O)N3O)o2)cc1 (stereo unspecified)	24	-37	nt	9	-43	-8	nt
Cc1ccc(S(=O)(=O)Nc2ccc3c(c2)C(=O)N([C@@H](C)CO)C[C@H](C)[C@@H](CN(C)C(=O)Nc2ccc4c(c2)OCO4)OCCCC[C@H](C)O3)cc1	nt	nt	nt	nt	nt	-6	nt
Cc1onc(-c2ccccc2)c1C(=O)N1CCCSC1=Nc1ccccc1	25	5	1	2	56*!	5	-17
CC(C)C[C@H]1CNC(=S)N1C[C@H]1CCCN1C[C@H](Cc1ccc(O)cc1)N1C[C@H](CC(C)C)N(CCc2ccccc2)C1=S	nt	8	nt	-16	56*	15	22
C[C@@H]1CN([C@@H](C)CO)S(=O)(=O)c2ccc(C#CC3CC3)cc2O[C@H]1CN(C)C(=O)c1ccncc1	nt	nt	nt	nt	nt	-7	nt
Cc1ccnc(Nc2nc(-c3sc(C)nc3C)cs2)c1	40	4	nt	-17	55*	78*	91*
COc1cc(/C=C(\C#N)c2nc3ccccc3[nH]2)cc(OC)c1O	nt	-45	4	-9	-134	-28	nt
O=C(O)c1cccc(Nc2nc(-c3cccnc3)nc3ccccc23)c1	-6	-3	-1	8	-14	3	nt
C[C@H](CO)N1C[C@H](C)[C@H](CN(C)Cc2ccccc2)OCCCC[C@H](C)Oc2ccc(NC(=O)Nc3ccccc3)cc2C1=O	nt	nt	nt	nt	nt	17	nt
CC(=O)c1cnc(N(C)C)s1	11	7	4	-6	7	nt	nt
CN(Cc1ccco1)c1ncnc2ccc(-c3ccoc3)cc12	18	1	nt	-10	66*	nt	56*
COC(=O)C(=Cc1ccccc1[N+](=O)[O-])C(=O)OC	47	53*	3	-2	59*	4	10
C#CCOCCOCCOCCNc1nc(N2CCN(C(=O)CCCCCCCCCCNC(=O)Cn3cc(CCCCCN)nn3)CC2)nc(N2CCN(C(=O)CCCCCCCCCCNC(=O)Cn3cc(C[C@@H](C)O)nn3)CC2)n1	36	27	nt	7	14	-20	nt
Cc1ccc(C(=O)Nc2cccc(C(F)(F)F)c2)cc1Nc1cnccn1	45	-3	nt	0	51*	5	43*
COc1ccc(NC(=O)N(C)C[C@@H]2OCCCC[C@@H](C)Oc3ccc(NC(=O)Nc4ccc(F)cc4)cc3C(=O)N([C@H](C)CO)C[C@@H]2C)cc1	nt	nt	nt	nt	nt	20	nt
CCn1c(SCC(=O)Nc2cc(C)on2)nc2sc(C)c(C)c2c1=O	nt	nt	nt	nt	nt	1	nt
Cc1ccc(-c2cc(C(=O)N/N=C/c3cccnc3)n[nH]2)o1	-10	-32	0	16	1	-23	nt
